Screens (PubChem BioAssay)
Dicer inh – inhibitors of human Dicer processing of pre-microRNA | 47,000 compounds, 6% hits | AID 1347074 | z-score at 25 µM | cat-ELCCA pre-miR-21 Dicer processing, chemiluminescence; stronger effect = higher value | Q9UPY3; in the data active means z-score above about 3, passing the limit was not always enough;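 further: plate controls were vehicle for no effect and no enzyme for full effect; higher signal means more uncleaved substrate so more Dicer inhibition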
Target sequence (Q9UPY3 whole entry, looked up): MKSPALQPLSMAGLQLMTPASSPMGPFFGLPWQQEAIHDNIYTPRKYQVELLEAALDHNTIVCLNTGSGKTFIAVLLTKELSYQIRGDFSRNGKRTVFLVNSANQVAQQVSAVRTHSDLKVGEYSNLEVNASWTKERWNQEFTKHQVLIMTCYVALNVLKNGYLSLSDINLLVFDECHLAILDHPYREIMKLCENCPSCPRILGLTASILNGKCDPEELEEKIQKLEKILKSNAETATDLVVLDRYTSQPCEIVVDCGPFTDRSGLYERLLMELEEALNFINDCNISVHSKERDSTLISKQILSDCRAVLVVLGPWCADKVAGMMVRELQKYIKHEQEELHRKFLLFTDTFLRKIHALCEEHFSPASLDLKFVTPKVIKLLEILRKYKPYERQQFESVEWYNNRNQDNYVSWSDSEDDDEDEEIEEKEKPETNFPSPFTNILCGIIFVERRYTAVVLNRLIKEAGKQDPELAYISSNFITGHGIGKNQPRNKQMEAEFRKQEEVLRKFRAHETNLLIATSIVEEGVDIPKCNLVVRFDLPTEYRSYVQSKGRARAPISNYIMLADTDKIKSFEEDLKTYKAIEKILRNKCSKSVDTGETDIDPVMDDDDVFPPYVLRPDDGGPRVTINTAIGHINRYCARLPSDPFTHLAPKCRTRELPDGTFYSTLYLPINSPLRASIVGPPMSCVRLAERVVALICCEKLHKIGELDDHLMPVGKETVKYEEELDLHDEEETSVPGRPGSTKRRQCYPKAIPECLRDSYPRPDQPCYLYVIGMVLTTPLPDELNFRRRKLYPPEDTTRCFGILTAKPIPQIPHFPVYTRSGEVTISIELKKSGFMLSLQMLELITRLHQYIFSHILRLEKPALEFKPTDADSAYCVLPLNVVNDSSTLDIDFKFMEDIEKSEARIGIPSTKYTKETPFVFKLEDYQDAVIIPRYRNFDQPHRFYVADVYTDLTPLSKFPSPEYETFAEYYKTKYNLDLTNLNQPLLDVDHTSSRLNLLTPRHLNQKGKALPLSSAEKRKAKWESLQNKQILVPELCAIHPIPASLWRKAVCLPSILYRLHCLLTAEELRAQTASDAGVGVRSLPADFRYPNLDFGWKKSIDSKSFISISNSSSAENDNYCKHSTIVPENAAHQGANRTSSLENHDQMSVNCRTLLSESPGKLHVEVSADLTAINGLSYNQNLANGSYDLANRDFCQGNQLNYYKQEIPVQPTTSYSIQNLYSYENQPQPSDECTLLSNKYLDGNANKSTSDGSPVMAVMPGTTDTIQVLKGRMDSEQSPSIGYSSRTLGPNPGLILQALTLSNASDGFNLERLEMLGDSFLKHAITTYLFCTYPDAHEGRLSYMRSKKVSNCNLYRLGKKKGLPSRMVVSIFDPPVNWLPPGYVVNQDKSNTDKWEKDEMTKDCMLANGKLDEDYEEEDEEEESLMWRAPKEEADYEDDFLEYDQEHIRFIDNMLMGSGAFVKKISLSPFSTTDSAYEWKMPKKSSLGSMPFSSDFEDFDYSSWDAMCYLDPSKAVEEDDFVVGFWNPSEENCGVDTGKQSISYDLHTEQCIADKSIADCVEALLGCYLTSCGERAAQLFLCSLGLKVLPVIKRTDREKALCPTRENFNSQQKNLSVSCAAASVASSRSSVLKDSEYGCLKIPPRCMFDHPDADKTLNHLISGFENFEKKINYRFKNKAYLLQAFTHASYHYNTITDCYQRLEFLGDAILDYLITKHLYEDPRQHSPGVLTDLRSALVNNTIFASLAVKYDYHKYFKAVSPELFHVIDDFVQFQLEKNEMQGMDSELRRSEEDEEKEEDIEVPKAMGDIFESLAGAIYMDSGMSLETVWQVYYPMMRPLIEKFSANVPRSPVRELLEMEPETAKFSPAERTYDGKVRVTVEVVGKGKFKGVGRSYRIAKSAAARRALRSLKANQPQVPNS
The depositor's hits bear a star. Many of the other results were omitted from the sample, so hits are more common in it than they were.

SMILES | Dicer inh
Cc1ccc(C)c(S(=O)(=O)Nc2ccc3oc4c(c3c2)C(=O)CCC4)c1 | -1.4
CCOC(=O)c1ccc2c(c1)[C@@H]1C=CC[C@@H]1[C@H](c1ccc(C(=O)O)cc1)N2 | 0.06
Nc1ncnc2sc3c(c12)CCCCC3 | 1.66
CCc1nc2cc(C)c(C)cc2nc1CC | -1.11
Clc1cccc(Sc2ccc(-c3ccccn3)s2)c1 | -0.72
Cc1ccc2c(c1)-c1cc(C)nn1C(c1cccc(O)c1O)N2 (stereo unspecified) | 32.5*
CCOC(=O)Nc1cc(C(=O)OC)ccc1C(=O)OC | 2.11
O=C1CC(=O)CC(c2ccc(Cl)cc2Cl)C1 | -0.38
CN(C)C(=O)N1CCN(S(=O)(=O)c2ccc(Cl)cc2)CC1 | 0.7
Cc1ccc(Sc2ncnc3sccc23)cc1 | -1.07
O=C(Nc1ccccc1Oc1ccc(Cl)cc1Cl)c1ccc(F)cc1 | 0
C=CCN1C(=O)C(O)(CC(=O)c2ccc(OC)cc2OC)c2ccccc21 (stereo unspecified) | -1.09
Cn1cc(Br)c(-c2cccc(N3C(=O)CC(C)(C)CC3=O)c2)n1 | -0.35
S=c1[nH]nc(-c2ccccc2Cl)n1C1CCCCC1 | 0.48
C[C@H]1O[C@@H](n2cc(F)c(=O)[nH]c2=O)[C@H](O)[C@@H]1O | 3.06*
CCOC(=O)NC(=S)NCCc1ccccn1 | 0.88
COc1ccc(C2CC(=O)C3=C(C2)Nc2ccccc2NC3c2ccc3c(c2)OCO3)cc1OC (stereo unspecified) | 2.07
CCc1nnc(NC(=O)c2cc(Br)ccc2Cl)s1 | 0.34
CC1(C)NC(=O)N(Cc2ccccc2)C1=O | -0.41
CCSc1nc2ccccc2n1CC(N)=O | 6.65*
CCOC(=O)C1=NN(c2ccc(OC)cc2)C2C(=O)N(c3ccccc3)C(=O)C12 (stereo unspecified) | 4.69*
Cn1c(=O)c2c(nc(Cl)n2Cc2ccccc2Cl)n(C)c1=O | 2.32
O=C(Nc1nnn(-c2ccc([N+](=O)[O-])cc2)c1-c1ccccc1)N1CCOCC1 | 0.66
COc1ccc(C2C(C(=O)OC(C)C)=C(C)NC3=C2C(=O)CCC3)cc1OC (stereo unspecified) | 2.54
Cn1nc(C(F)(F)F)cc1OC(=O)c1ccccc1Cl | -0.32
SMILES | Dicer inh
COC(=O)c1ccc(C2Oc3ccccc3C3CC(c4ccccc4O)=NN32)cc1 (stereo unspecified) | 0.57
CCOC(=O)c1c(NC(=O)c2ccco2)sc2c1CCCCC2 | 5.7*
CCn1c(-c2cccs2)n[nH]c1=S | 1.59
c1ccc(-c2nnc(Sc3c4c(nc5ncnn35)CCC4)n2-c2ccccc2)cc1 | 1.87
Nc1ccc2oc(-c3cccc4ccccc34)nc2c1 | 5.22*
Fc1cccc(Cl)c1CSc1nc2cc(Cl)c(Cl)cc2[nH]1 | -1
CCC(C)C(C(=O)O)N1C(=O)NC2NC(=O)NC21 (stereo unspecified) | 1.21
Cc1cc2n(n1)C(c1ccc(O)cc1O)Nc1c(C)cccc1-2 (stereo unspecified) | 1.46
CC(=O)Oc1ccc2oc(=O)sc2c1 | -1.21
CCOC(=O)C1=C(c2ccccc2)Nc2ncnn2C1c1ccc(F)cc1 (stereo unspecified) | -0.11
O=C(CSc1nc2ccccc2nc1N1CCCC1)Nc1ccc(Cl)cc1 | 2.55
CCCCOC(=O)C1=C(C)NC2=C(C(=O)CCC2)C1c1cc(Br)c(O)c(OCC)c1 (stereo unspecified) | 3.23*
COc1ccc(C2C(C(=O)c3cccs3)=C(O)C(=O)N2Cc2cccnc2)cc1 (stereo unspecified) | -2.97
O=C1C(=O)N2C(=C1C(=O)N1CCOCC1)c1ccccc1CC21CCCC1 | -1.08
CN1CCN(CCCNC(=O)c2sc3ccccc3c2Cl)CC1 | -0.58
CCN(CC)Cc1cccc2c1COC2 | 2.89
CN1CCc2c(sc3c2C(=O)NC(c2ccc(-c4ccc(F)cc4)o2)N3)C1 (stereo unspecified) | -0.33
S=C(N/N=C/c1ccccc1)Nc1ccccc1 | 13.3
Cc1ccc(S(=O)(=O)Nc2cc(Cl)c3oc(=O)sc3c2)cc1 | 11*
COc1ccc(/C=C2/NC(=S)NC2=O)c(Cl)c1OC | -0.81
Nc1cccc(-c2nc3cc(Cl)ccc3o2)c1 | 4.51*
O=C(CSc1nc2sc3c(c2c(=O)[nH]1)CCCC3)NCCCn1ccnc1 | -0.93
CSc1cc(-c2ccc(F)cc2)nn1S(=O)(=O)c1cc(C(F)(F)F)cc(C(F)(F)F)c1 | -1.61
COc1ccc(-c2cc(-c3ccc(OC)cc3)c3c(=O)n(C)c(=O)n(C)c3n2)cc1 | 3.4*
COc1ccc2c(c1)c(C(=O)CN(C)C)c(C)n2C | 4.71*
SMILES | Dicer inh
CC(C)(C)c1ccc(OCc2ccc(C(=O)O)cc2)cc1 | -1.34
COc1ccc(CCNC(=O)NC(C)(C)C)cc1OC | 1.17
CC1CN(c2ncccc2[N+](=O)[O-])CC(C)O1 (stereo unspecified) | 1.47
O=S(=O)(Oc1ccc(Cl)cc1)c1c(Cl)sc(Cl)c1Br | 0.96
O=C1C2C3C=CC(C3)C2C(=O)N1c1nccs1 (stereo unspecified) | 0.34
C=CCOc1ccc(C2/C(=C(\O)c3ccc(Cl)cc3)C(=O)C(=O)N2c2nnc(C)s2)cc1 (stereo unspecified) | 1.81
O=C(Nc1ccc(Cl)cc1)N1CCOCC1 | 0.1
O[C@H]1C2C3CC4C5C3C1C5C1(OCCO1)C42 (stereo partly specified) | 0.55
CCOC(=O)C1=NN(c2ccc(C)cc2)C2(C)c3cc(OC)c(OC)cc3CCN12 (stereo unspecified) | -1.47
COc1cccc2c1OC(c1ccncc1)N1N=C(c3cc(Cl)ccc3O)CC21 (stereo unspecified) | 2.2
c1ccc(-c2nnc3sc(-c4ccco4)nn23)cc1 | 3.01*
Cc1ccc(C(=O)CSc2nnc(-c3ccccc3Br)n2C)cc1 | 1.57
O=C(CSc1nc2c(Cl)cc(Cl)cc2s1)Nc1cc(Cl)cc(Cl)c1 | -0.38
CC12CN3CC(C)(CN(C1)C3c1ccc(O)c(O)c1)C2 (stereo unspecified) | 3.11*
C=CCc1c(CCC)nc(SC)[nH]c1=O | -0.56
Cc1ccc(C(=O)CSc2nnc(-c3ccc4ccccc4c3)n2C)cc1 | -0.36
COC(=O)c1cn(CCOc2ccc(F)cc2)c2ccccc12 | 2.25
O=C(CSC1=NCCCC1)c1cccc([N+](=O)[O-])c1 | -1.24
CC(C)(C)OC(=O)NC(COCc1ccccc1)C(=O)NCc1ccccc1 (stereo unspecified) | -0.87
Nc1nc(-c2ccc(Br)cc2)cc(C(F)(F)F)n1 | 0.66
CC1=C(C(=O)Nc2ccccc2)C(c2ccccn2)n2nnnc2N1 (stereo unspecified) | 2.28
Cc1cccc(C2N3CC4(C)CN2CC(C)(C3)C4)c1 (stereo unspecified) | -0.26
CC(C)n1cc(C(N)=S)c(=O)n(Cc2ccccc2)c1=O | -0.58
Cc1cccc(NC(=O)c2ccccc2)n1 | 0.52
O=C(O)/C=C\C(=O)Nc1cccc2c1CCCC2 | 0.12
O=C(O)c1cccc2c1NC(c1ccc(Br)cc1)C1CC=CC21 (stereo unspecified) | -0.72
Clc1ccc(-c2nnc(-c3ccccc3)o2)cc1 | 1.05
CC1=C(C(=O)OCCOC(C)C)C(c2ccccc2Br)C2=C(CC(C)(C)CC2=O)N1 (stereo unspecified) | 0.11
CCCCN1C(=O)C2(/C(=C(/O)c3ccc(C)cc3)C(=O)C(=O)N2CCCOC)c2ccccc21 (stereo unspecified) | 5.13*
